SARS 3CLpro inh = SARS-CoV 3CLpro protease inhibition; recombinant SARS-CoV 3CLpro, quenched FRET peptide cleavage; inhibition, % at 6 µM; 0.14% of 290,000 active; AID 1706; in the data active means inhibition above about 12%
DUSP3 inh = blocks human VHR1 dual specificity phosphatase | P51452 | recombinant VHR phosphatase, pNPP absorbance | inhibition, % at 13.3 µM | 0.52% of 290,000 active | AID 1654; in the data active means inhibition above about 50%
Target sequence (P51452 whole entry, looked up): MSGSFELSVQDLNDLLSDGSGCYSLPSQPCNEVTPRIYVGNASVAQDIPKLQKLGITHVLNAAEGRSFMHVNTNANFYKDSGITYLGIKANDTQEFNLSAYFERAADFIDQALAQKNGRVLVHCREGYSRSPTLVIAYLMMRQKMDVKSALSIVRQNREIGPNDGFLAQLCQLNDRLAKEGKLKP
BJeLR lethal = BJeLR cell viability loss. BJeLR (HRASV12) viability, CellTiter-Glo ATP luminescence, 48 h. 0.17% of 300,000 active. inhibition, % (concentration not given with the values). AID 1554; in the data active means inhibition above about 50%
PrPC surface inh = inhibitors of human cell surface prion protein PrPC. P04156. TR-FRET read-out. inhibition, % at 13.8 µM. 0.43% of 370,000 active. AID 720596; in the data active means inhibition above about 24%
PrPC confirm = confirmation of inhibitors of cell surface human prion protein | cell surface PrPC level, TR-FRET | 65% of 1,500 active | shares compounds with PrPC surface inh | AID 743200 | inhibition, % at 13.8 µM; in the data active means inhibition above about 25%
LD9 tox = counter-screen for PrPc inhibitors: cytotoxicity in LD9 cells; 29% of 1,500 active; luminescence viability; shares compounds with PrPC surface inh; inhibition, % at 13.8 µM; AID 743201; in the data active means inhibition above about 9.5%
Hits are given with their value; - = inactive; . = no result given. The list is not random: actives were taken first. Their share in the collection is about 1.1%.

SMILES	SARS 3CLpro inh	DUSP3 inh	BJeLR lethal	PrPC surface inh	PrPC confirm	LD9 tox
CCc1c(C(=O)O)[nH]c2ccc(Br)cc12	-	-	-	76	88	-
COC(=O)[C@H](CC(C)C)N(CCc1cn(Cc2ccccc2)nn1)S(=O)(=O)c1ccc(F)cc1Br	.	.	.	-	.	.
CCc1cc2c(=O)c(-c3ccc4c(c3)OCCO4)c(C)oc2cc1OS(C)(=O)=O	-	-	-	30.9	40.2	-
COc1ccccc1Cn1c(=S)[nH]c2ccccc2c1=O	-	-	-	61.6	89.6	-
C[C@H](O)[C@@H]1CN2CCc3ccc(-c4ccc5c(c4)OCO5)cc3[C@@H]2C[C@@H]1N(C)C(=O)c1cccc(Cl)c1	.	.	.	-	.	.
N#CC(=Cc1ccc(O)cc1)C(N)=C(C#N)C#N	.	.	.	64	-	-
COc1ccc(Nc2nc(N3CCCC3)c3ccccc3n2)cc1	-	-	-	24	31	24
COc1ccc(CNC(=O)Cn2cc(C)c(=O)[nH]c2=O)cc1	.	.	.	-	.	.
Cc1cc(OCc2ccccc2)ccc1/C(O)=C1/C(=O)C(=O)N(Cc2cccnc2)C1c1ccncc1 (stereo unspecified)	-	-	-	33.5	53.6	-
N#Cc1c(NCCN)nc(NCc2ccccc2)c2c1CCN(Cc1ccccc1)C2	-	-	.	.	.	.
C[C@@H]1Cc2[nH][nH]c(=O)c2[C@H](c2ccc(Cl)cc2)O1	.	.	.	-	.	.
CC(=O)c1cccc(OCc2cc(C(=O)N(C)C(C)c3ccccn3)no2)c1 (stereo unspecified)	-	-	-	-	.	.
O=C(Nc1ccccc1)Nc1cc(OCC(F)(F)F)cc(OCC(F)(F)F)c1	-	-	-	38.0	28.3	14.3
COc1cccc(CC(=O)O[C@@H]2CCC[C@@]3(C(=O)N(Cc4ccccc4)c4ccccc43)[C@H]2NC(=O)CCc2ccccc2)c1	.	.	.	-	.	.
Cc1cccc(N2CCN(C(=O)c3cc(S(=O)(=O)N4CCCC4)cn3C)CC2)c1C	-	-	-	24.5	-	-
Cc1ccc2c(Cl)c(Cc3ccccc3)c(=S)[nH]c2n1	.	.	.	-	.	.
Nc1nc(-c2ccco2)c(-c2ccco2)s1	-	-	-	-	.	.
Cc1cc([N+](=O)[O-])nn1Cc1ccc(C(=O)N/N=C/c2ccc(O)cc2O)cc1	-	-	-	32	29	21
CCCOc1ccc(/C(O)=C2/C(=O)C(=O)N(CCOC)C2c2cccnc2)cc1 (stereo unspecified)	-	-	-	-	.	.
O=C(Nc1ccn(Cc2ccccc2F)n1)c1ccc(COc2ccccc2Cl)cc1	-	-	-	41.6	30.9	-
c1ccc2c(c1)nc(N1CCOCC1)c1nncn12	-	-	-	103.7	-	-
O=C(Nc1ccc(N2CCN(C(=O)c3ccccc3)CC2)c(Cl)c1)c1ccc(Br)o1	-	-	-	32.8	41.1	24.1
CCC1Oc2ccc(C)cc2N(CC(=O)NCCCN2CCCCC2CC)C1=O (stereo unspecified)	-	-	-	-	.	.
CC(C)OC(=O)CSc1nc(Cc2cccs2)nc2ccccc12	-	-	-	37.5	-	-
CCOC(=O)c1sc(NC(=S)NC(=O)CC(C)C)cc1C	-	-	-	37	40	-
SMILES	SARS 3CLpro inh	DUSP3 inh	BJeLR lethal	PrPC surface inh	PrPC confirm	LD9 tox
CC(=O)Oc1cc(C(=O)OCC(=O)NC23CC4CC(CC(C4)C2)C3)cc(OC(C)=O)c1OC(C)=O	.	.	.	-	.	.
COc1cccc(NC(=O)c2cccc(N3C(=O)C4C5C=CC(C5)C4C3=O)c2)c1 (stereo unspecified)	-	-	-	-	.	.
N#Cc1ccc(-c2nc3ccc(Br)cn3c2Cc2cccc(F)c2)cc1	.	.	.	29.2	88.1	-
CC(C)[C@H](NC(=O)OC(C)(C)C)c1cc(C(=O)N[C@@H](C)c2ccccc2)c(N)s1	.	.	.	-	.	.
CCOC(=O)c1sc(NC(=O)C(C)(C)C)cc1C	-	-	-	-	.	.
CC(C)C[C@H](NC(=O)c1nc[nH]c1C(=O)NC(c1ccccc1)c1ccccc1)C(=O)OC(C)(C)C	-	-	-	-	.	.
CCOC(=O)C1=C(C(=O)OCC)C2N(Cc3ccc(C#N)cc3)c3ccccc3[C@@]23C[C@@H](C(=O)OC)N(S(=O)(=O)c2c(C)noc2C)C3=N1 (stereo partly specified)	.	.	.	-	.	.
Cc1ccc(S(=O)(=O)N2CCc3ccccc3CC2)cc1	.	.	.	-	.	.
NC(=S)N/N=C1\CC(n2nnn(-c3cccc(Cl)c3)c2=S)C2COC1O2 (stereo unspecified)	-	-	-	28	42	-
Cc1ccc(S(=O)(=O)N2CCN(C(=O)CSCc3ccc(C(C)C)cc3)CC2)cc1	.	.	.	-	.	.
Cc1ccc2nc(NC(=O)c3ccccn3)sc2c1	-	51.9	-	25.2	61.0	77.0
CC(C)(C)c1csc(NC(=O)CCc2ccccc2)n1	-	-	-	26	-	-

Source: PubChem
